Growth inhibition, inhibition and outcome data for 19 compounds are collected here from PubChem BioAssay.

Values without a mark were called inactive. For some assays here: Potency and affinity values are given separately. The source made the active and inactive calls. Unless noted, the rule behind the calls is not given here.

The nature of experiment [1]: antimalarial activity against Dd2 strain (AID 2302;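 active = growth inhibition above 50% at the single 2 µM test dose, taken to imply half-maximal potency below 2 µM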;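 note: 0% = DMSO untreated growth and 100% = chloroquine plus artemisinin killed control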). The conditions noted are these: P. falciparum Dd2 in RBCs, LDH growth readout, 72 h; at 2 µM; hits give high values.
Experiment [2] is described as follows: human hepatoma cell viability loss – ATP luminescence, cytotoxicity control for P. falciparum antimalarial project, primary screen (AID 2303;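 active = inhibition above 50%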;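 note: 0% = DMSO wells and 100% = digitonin-killed cells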). The conditions noted are these: HepG2 viability, 24-48 h, at 10 µM, hits give high values.
Experiment [3] has as its target L-lactate dehydrogenase (Plasmodium falciparum (isolate CDC / Honduras)) (UniProt Q27743). The experiment can be described thus: PfLDH activity inhibition – cell lysate, 3D7 strain, counter-screen for P. falciparum growth inhibition project (AID 2304).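 Note: 0% = vehicle and 100% = reference inhibitor.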 The note with it: P. falciparum 3D7 crude extract, LDH APAD/NBT absorbance; at 2 µM; hits give high values.
A short description of experiment [4]: inhibition of 3D7 malaria parasite growth – strain 3D7 (AID 2306).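 Note: 0% = DMSO wells and 100% = chloroquine plus artemisinin control wells.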 The conditions noted are these: P. falciparum 3D7 erythrocytic growth, LDH absorbance, 72 h; at 2 µM; hits give high values.
For experiment [5], the target named is Calcium-dependent protein kinase 1 (Plasmodium falciparum (isolate 3D7)) (UniProt P62344). Put plainly: PfCDPK1 kinase inhibitors, biochemical, TCAMS library (AID 1159585; cut-off not given, nearly all actives have IC50 up to about 0.98 µM;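 note: inhibitors leave more ATP so luminescence rises with inhibition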). The conditions noted are these: recombinant PfCDPK1, Kinase-Glo ATP depletion luminescence. On the technique in general: Kinase-Glo reads ATP consumption through a luciferase reaction.
Chain of Calcium-dependent protein kinase 1 (Plasmodium falciparum (isolate 3D7)) (P62344 whole entry, looked up): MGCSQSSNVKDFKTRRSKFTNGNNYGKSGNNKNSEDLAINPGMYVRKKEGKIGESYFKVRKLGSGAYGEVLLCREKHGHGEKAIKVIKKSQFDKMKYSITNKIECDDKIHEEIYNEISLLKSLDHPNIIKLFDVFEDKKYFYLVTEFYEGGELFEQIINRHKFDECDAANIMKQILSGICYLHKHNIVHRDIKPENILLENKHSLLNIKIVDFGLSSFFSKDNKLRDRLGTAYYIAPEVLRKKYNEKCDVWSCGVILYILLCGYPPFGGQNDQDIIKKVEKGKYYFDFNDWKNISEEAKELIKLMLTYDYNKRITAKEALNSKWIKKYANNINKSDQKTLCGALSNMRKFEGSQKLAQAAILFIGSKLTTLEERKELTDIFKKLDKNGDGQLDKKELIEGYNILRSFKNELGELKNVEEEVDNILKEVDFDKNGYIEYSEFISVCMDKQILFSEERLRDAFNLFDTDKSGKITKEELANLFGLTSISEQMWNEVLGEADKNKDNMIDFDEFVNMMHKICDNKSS
The target of experiment [6] is Plasmodium falciparum protein kinase 6 (PK6, PF3D7_1337100) (UniProt Q8IDW1). The experiment can be described thus: PfPK6 kinase inhibitors, biochemical, TCAMS library (AID 1159586). The note with it: recombinant PfPK6, Kinase-Glo ATP depletion luminescence.
Chain of Plasmodium falciparum protein kinase 6 (PK6, PF3D7_1337100) (Q8IDW1 1-305): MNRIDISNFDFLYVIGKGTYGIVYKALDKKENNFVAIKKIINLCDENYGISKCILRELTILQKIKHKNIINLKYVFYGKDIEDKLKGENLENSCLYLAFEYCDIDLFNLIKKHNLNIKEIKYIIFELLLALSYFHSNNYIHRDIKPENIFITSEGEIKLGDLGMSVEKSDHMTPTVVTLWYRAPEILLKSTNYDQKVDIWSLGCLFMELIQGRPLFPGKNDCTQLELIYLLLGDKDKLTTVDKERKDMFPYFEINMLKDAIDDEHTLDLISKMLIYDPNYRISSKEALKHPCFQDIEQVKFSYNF
The target in experiment [7] is Protein kinase 7 (PK7), Plasmodium falciparum 3D7 (PF3D7_0213400) (UniProt Q7YTF7). The experiment can be described thus: inhibition of Plasmodium PK7 catalytic activity – biochemical, TCAMS antimalarial set, Kinase-Glo luminescence (AID 1159587). The conditions noted are these: recombinant PfPK7, Kinase-Glo ATP depletion luminescence.
Chain of Protein kinase 7 (PK7), Plasmodium falciparum 3D7 (PF3D7_0213400) (Q7YTF7 1-343): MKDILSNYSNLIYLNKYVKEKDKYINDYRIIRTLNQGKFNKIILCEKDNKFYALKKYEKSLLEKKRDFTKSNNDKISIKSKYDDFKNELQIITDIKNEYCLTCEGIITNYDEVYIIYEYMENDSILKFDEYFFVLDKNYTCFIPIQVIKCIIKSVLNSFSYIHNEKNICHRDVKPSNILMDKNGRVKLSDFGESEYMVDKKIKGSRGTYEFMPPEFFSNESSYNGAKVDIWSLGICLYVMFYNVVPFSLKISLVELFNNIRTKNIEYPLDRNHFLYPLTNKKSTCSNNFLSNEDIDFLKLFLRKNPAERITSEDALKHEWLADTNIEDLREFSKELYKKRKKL
The target of experiment [8] is Calcium-dependent protein kinase 4 (Plasmodium falciparum (isolate 3D7)) (UniProt Q8IBS5). Put plainly: PfCDPK4 kinase inhibitors, biochemical, TCAMS library (AID 1159588; cut-off not given, nearly all actives have IC50 up to about 0.91 µM). The note with it: recombinant PfCDPK4, Kinase-Glo ATP depletion luminescence.
Chain of Calcium-dependent protein kinase 4 (Plasmodium falciparum (isolate 3D7)) (Q8IBS5 whole entry, looked up): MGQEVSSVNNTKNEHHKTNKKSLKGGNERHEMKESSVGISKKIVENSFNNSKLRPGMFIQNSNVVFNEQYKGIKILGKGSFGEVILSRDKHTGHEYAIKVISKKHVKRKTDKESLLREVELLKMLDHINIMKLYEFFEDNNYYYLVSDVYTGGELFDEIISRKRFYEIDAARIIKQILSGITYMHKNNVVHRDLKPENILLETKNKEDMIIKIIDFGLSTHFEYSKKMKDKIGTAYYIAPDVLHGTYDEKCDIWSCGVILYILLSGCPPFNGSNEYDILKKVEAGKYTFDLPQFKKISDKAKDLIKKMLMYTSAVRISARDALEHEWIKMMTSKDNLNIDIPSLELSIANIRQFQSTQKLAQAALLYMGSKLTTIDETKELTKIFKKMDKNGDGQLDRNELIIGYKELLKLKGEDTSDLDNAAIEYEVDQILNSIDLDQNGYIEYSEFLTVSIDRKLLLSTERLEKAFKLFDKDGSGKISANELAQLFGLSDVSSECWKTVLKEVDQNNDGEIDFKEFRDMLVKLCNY

Chain of L-lactate dehydrogenase (Plasmodium falciparum (isolate CDC / Honduras)) (Q27743 whole entry, looked up): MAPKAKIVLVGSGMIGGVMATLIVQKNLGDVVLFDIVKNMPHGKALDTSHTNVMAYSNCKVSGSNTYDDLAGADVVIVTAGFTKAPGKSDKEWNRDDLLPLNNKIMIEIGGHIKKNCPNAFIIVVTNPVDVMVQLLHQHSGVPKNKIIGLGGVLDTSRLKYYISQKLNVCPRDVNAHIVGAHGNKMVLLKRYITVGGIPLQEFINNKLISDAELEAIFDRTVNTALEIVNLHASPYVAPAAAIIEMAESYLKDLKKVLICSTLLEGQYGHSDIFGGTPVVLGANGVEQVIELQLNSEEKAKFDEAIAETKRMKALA

As usually defined, the inhibition is the drop in the measured response relative to a control, in per cent. `CN1CCCN(c2ccnc3cc4c(cc23)N(C(=O)c2ccc(Cl)cc2Cl)CC4)CC1`: the results for the growth inhibition in experiment [1] and in experiment [4] were 51% (active) and 100% (active), respectively. Also, the inhibition in experiment [2] was 6%; in experiment [3] it was -2%. The result in experiment [5], in experiment [6], in experiment [7] and in experiment [8] was inactive.
Turning to `CC(C)(CC1CCCCC1)NC(=O)[C@H](CC1CCCCC1)Nc1ccc(C#N)c2ccccc12`, the growth inhibition was 52% (active) in experiment [1] and 98% (active) in experiment [4]. Also, the inhibition is 14% in experiment [2] and -2% in experiment [3]. Besides, the outcome in experiment [5], in experiment [6], in experiment [7] and in experiment [8] was inactive.
Regarding `CC(C)N(CCOc1ccc2c(c1)N(C(=O)Nc1cc(Br)cc(C(F)(F)F)c1)CC2)C(C)C`, the growth inhibition is 100% (active) in experiment [1] and 101% (active) in experiment [4]. Besides, the results for the inhibition in experiment [2] and in experiment [3] were 8% and 5%, respectively. Further, the outcome in experiment [5], in experiment [6], in experiment [7] and in experiment [8] was inactive.
Turning to `CCCCCN1CCC(NS(=O)(=O)c2cccc(C(=O)Nc3ccc(Cl)cc3)c2)CC1`, the growth inhibition in experiment [1] was 29%; in experiment [4] it was 88% (active). Also, the inhibition is 24% in experiment [2] and -3% in experiment [3]. Further, the outcome in experiment [5], in experiment [6], in experiment [7] and in experiment [8] was inactive.
With `O=c1c(Br)c(C(F)(F)F)[nH]c2ccc(Oc3ccccc3)cc12`, the growth inhibition in experiment [1] was 17%; in experiment [4], 91% (active). Moreover, the inhibition in experiment [2] is 6%; in experiment [3], 0%. In addition, the outcome in experiment [5], in experiment [6], in experiment [7] and in experiment [8] was inactive.
As for `CC(C)C[C@@H](/C=N/N1CCNC1=O)NC(=O)[C@H](CC(C)C)NC(=O)c1ccc(OCCN2CCOCC2)cc1`, the growth inhibition in experiment [1] is 89% (active); in experiment [4], 97% (active). The inhibition in experiment [2] was 21%; in experiment [3], -4%. Also, the outcome in experiment [5], in experiment [6], in experiment [7] and in experiment [8] was inactive.
As to `O=C(Nc1ccccc1)N(Cc1cccc(-c2cccc(CNCc3ccc4c(c3)OCO4)c2)c1)C1CCN(Cc2ccccc2)CC1`, the growth inhibition in experiment [1] is 84% (active); in experiment [4], 101% (active). The inhibition in experiment [2] was 96% (active); in experiment [3], 0%. Also, the outcome in experiment [5], in experiment [6], in experiment [7] and in experiment [8] was inactive.
As to `CC(C)(C)c1ccc2nc(-c3ccc(C(=O)NC4CCN(Cc5ccccc5)CC4)s3)[nH]c2c1`, the growth inhibition in experiment [1] is 42%; in experiment [4], 91% (active). The inhibition is 24% in experiment [2] and 0% in experiment [3]. Also, the result in experiment [5], in experiment [6], in experiment [7] and in experiment [8] was inactive.
In the case of `CCCc1cc(C(=O)N[C@@H](Cc2ccccc2)[C@H](O)CNC2CCOCC2)c(F)c(N2CCCCS2(=O)=O)c1`, the growth inhibition in experiment [1] and in experiment [4] was 97% (active) throughout. Moreover, the inhibition in experiment [2] is -6%; in experiment [3], -3%. Besides, the result in experiment [5], in experiment [6], in experiment [7] and in experiment [8] was inactive.
For the compound `CCOc1cc(C(C)C)ccc1N1CCN(CCCCNC(=O)c2ccc(NC(=O)c3ccc(Cl)cc3)cc2)CC1`, the growth inhibition in experiment [1] was 97% (active); in experiment [4], 101% (active). Moreover, the inhibition was 28% in experiment [2] and 4% in experiment [3]. For the same compound, the result in experiment [5], in experiment [6], in experiment [7] and in experiment [8] was inactive.
Turning to `CCC1CCCCN1S(=O)(=O)c1ccc(NC(=O)c2cc(C)on2)cc1` (configuration not stated), the figures for the growth inhibition in experiment [1] and in experiment [4] were 53% (active) and 86% (active), respectively. In addition, the inhibition in experiment [2] and in experiment [3] was 0% in each case. Further, the outcome in experiment [5], in experiment [6], in experiment [7] and in experiment [8] was inactive.
Turning to `CC(C)CCn1c(Sc2ccc(C#N)c([N+](=O)[O-])c2)nnc1-c1ccccc1Cl`, the results for the growth inhibition in experiment [1] and in experiment [4] were 38% and 93% (active), respectively. The inhibition was 20% in experiment [2] and 3% in experiment [3]. Further, the outcome in experiment [5], in experiment [6], in experiment [7] and in experiment [8] was inactive.
In the case of `CN1CCN(c2nc(NCCNc3ccc([N+](=O)[O-])cc3)c3ccccc3n2)CC1`, the growth inhibition was 25% in experiment [1] and 90% (active) in experiment [4]. Moreover, the inhibition in experiment [2] is 37%; in experiment [3] it was 6%. Also, the result in experiment [5], in experiment [6], in experiment [7] and in experiment [8] was inactive.
Turning to `O=C(NC1CC1)c1ccc(Cn2c(SCc3cccc([N+](=O)[O-])c3)nc3ccccc3c2=O)cc1`, the growth inhibition in experiment [1] was 65% (active); in experiment [4] it was 91% (active). In addition, the figures for the inhibition in experiment [2] and in experiment [3] were 12% and 1%, respectively. For the same compound, the result in experiment [5], in experiment [6], in experiment [7] and in experiment [8] was inactive.
Take `Cc1ccc(S(=O)(=O)N(CCCNCc2cccc(O)c2)c2ccccc2)cc1`: the growth inhibition in experiment [1] is 94% (active); in experiment [4], 95% (active). For the same compound, the values for the inhibition in experiment [2] and in experiment [3] were 6% and 2%, respectively. The result in experiment [5], in experiment [6], in experiment [7] and in experiment [8] was inactive.
For the compound `Cn1cncc1C(=O)Nc1cccc(-c2cccc(-c3nc4ccc(F)cc4[nH]3)c2)c1`, the growth inhibition in experiment [1] is 45%; in experiment [4] it was 102% (active). The inhibition is 16% in experiment [2] and 3% in experiment [3]. Also, the outcome in experiment [5], in experiment [6], in experiment [7] and in experiment [8] was inactive.
Turning to `Nc1ccnc(N2CCC(CCOc3cc(C(F)(F)F)nc4c(C(F)(F)F)cccc34)CC2)c1`, the growth inhibition was 17% in experiment [1] and 98% (active) in experiment [4]. Further, the figures for the inhibition in experiment [2] and in experiment [3] were 35% and -1%, respectively. Moreover, the outcome in experiment [5], in experiment [6], in experiment [7] and in experiment [8] was inactive.
In the case of `Cc1ccc(C(=O)Nc2ccc(Nc3ccnc4cc(-c5ccccn5)ccc34)cc2O)cc1`, the growth inhibition in experiment [1] and in experiment [4] was 100% (active) in each case. Further, the inhibition is 100% (active) in experiment [2] and 2% in experiment [3]. For the same compound, the result in experiment [5], in experiment [6], in experiment [7] and in experiment [8] was inactive.
With `COc1cc(NC(=O)c2cc([N+](=O)[O-])ccc2NC(=O)CNC2CCCCC2C)cc(OC)c1` (configuration not stated), the figures for the growth inhibition in experiment [1] and in experiment [4] were 78% (active) and 87% (active), respectively. Further, the values for the inhibition in experiment [2] and in experiment [3] were -2% and 3%, respectively. Further, the outcome in experiment [5], in experiment [6], in experiment [7] and in experiment [8] was inactive.
